This is a sample that favours compounds with a hit; in the whole collection about 2.1% have one here.
FUS yeast rescue = suppressors of FUS proteinopathy in yeast. S. cerevisiae FUS-expressing, growth rescue, OD600, 24 h. Potency, µM (highest dose often 76.6 µM), usual class: activators. hit rate 0.24% among 390,000;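 further: plate controls were DMSO vehicle for no effect and reference control for full effect; nearly all actives have a fitted effect of over 55% in size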
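Compound concentration series was pinned onto galactose-induced FUS-expressing yeast seeded at OD 0.005. Plates sat 24hr at 30C; absorbance at 600 nm gave growth. DMSO served as background control.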
aSyn rescue = rescues yeast growth from alpha-synuclein toxicity. Yeast expressing alpha-synuclein, growth rescue, BacTiter-Glo, 24 h. Potency, µM (titrated, usually from 46.1 µM), without a hit: at the top dose growth rescue (activation), most hits filed as activators. hit rate 0.14% among 370,000. AID 652106; further: % of control where 0% means no effect; nearly all actives have a fitted effect of over 65% in size
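Rescue of yeast growth: cells expressing toxic alpha-synuclein, induced in galactose at OD600 0.02, incubated with compound 24 h at 30 C. ATP luminescence quantified growth; inhibitors of toxicity appear as activators.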
Abeta yeast res = compounds reversing amyloid beta toxicity in yeast; AID 1347071; Potency, µM (series often up to 46.1 µM), actives largely listed as activators; hit rate 0.063% among 410,000; yeast expressing A-beta42, growth rescue, OD600, 48 h; response scale: 0% DMSO, 100% iron-clioquinol control; further: nearly all actives have a fitted effect of over 55% in size
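Yeast growth medium received pinned compounds, then yeast cells expressing toxic A-beta were added; plates incubated at 30 C for 48 hr. Growth read as absorbance at 600 nm, normalized to DMSO and equimolar FeCl3 plus clioquinol controls.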
TDP43 rescue = inhibitors of TDP-43 toxicity in yeast; TDP-43 expressing yeast growth rescue, BacTiter-Glo, 24 h; Potency, µM (titrated, usually from 46.1 µM), for inactives: top-dose growth rescue (activation), most hits filed as activators; hit rate 1.8% among 410,000; AID 652104; further: % of control where 0% means no effect; nearly all actives have a fitted effect of over 50% in size
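Growth rescue of TDP-43-toxic yeast measured as ATP luminescence (BacTiter-Glo). Cells grown to mid-log in raffinose, induced in galactose at OD600=0.02, exposed to compound 24 hr at 30 deg C.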
* hit, by the source's call; i = inactive; u = inconclusive; x = no result shown. The call rests on the fitted dose curve; in most records, active means well fitted curve in the direction sought with a large enough effect; inconclusive means small, poorly fitted or top-dose-only effect, or another doubt; inactive means no such curve, though single readings can be large; an effect the other way counts as inactive or inconclusive. Potency means the concentration at half of the fitted maximal effect.

SMILES | FUS yeast rescue | aSyn rescue | Abeta yeast res | TDP43 rescue
CCN(CC)C(=O)c1cccc(-c2csc(C(C)(O)c3ccc(F)c(F)c3)n2)c1 (stereo unspecified) | u | 1% | i | 14µM*
CCCN1CNc2c(c(=O)[nH]c(=S)n2CCC(C)(C)C)C1 | x | 4% | x | x
COc1ccccc1NC(=O)c1ccc(-c2ccc(Br)cc2)o1 | i | -3% | i | 19%
CCOc1ccc(S(=O)(=O)NCCc2csc(-c3ccc(Cl)cc3)n2)cc1 | u | x | i | 22µM*
C=CCNc1nc(Cl)nc(Nc2ccc(OC)cc2)n1 | i | 1% | i | 6%
COc1cc(NC(=O)N2c3ccccc3Sc3ccccc32)c(C(=O)O)cc1OC | i | -2% | i | u
CN(C)c1ccc(/C=C/c2ccnc3ccc(N)cc23)cc1 | x | -30% | x | x
O=C(N[C@@H]1C/C=C\C[C@@H](CC(=O)N(CCO)Cc2ccccc2)C(=O)N[C@@H](c2ccccc2)COC1=O)OCC1c2ccccc2-c2ccccc21 | u | 4% | i | 12%
Cc1ccc(/C=N/n2cc(-c3ccccc3)[nH]c2=S)s1 | i | -2% | 4.5µM* | 25%
CNC(=O)COC(=O)/C=C/c1ccco1 | i | -22% | i | 0%
COc1ccccc1CNC(=O)c1cn(C)c2ccc(S(=O)(=O)N(C)C3CCCCC3)cc2c1=O | i | x | i | 16%
O=C(Nc1nc2c(s1)CCCC2)c1ccc(Br)o1 | i | -28% | i | 19%
Cc1c(-c2ccccc2)sc2nc[nH]c(=S)c12 | i | -4% | u | 16µM*
COc1cccc(NC(=O)N2CCc3nc(Nc4cc(Cl)cc(Cl)c4)ncc3C2)c1 | 28µM* | u | u | 16µM*
CCOc1ccc(N=C2SC(C(=O)Nc3ccccc3C#N)C(N)=C2C(=O)Nc2ccc(Cl)cc2)cc1 (stereo unspecified) | 35µM* | 14% | i | 25%
CC(Sc1nnc(NC2CC2)s1)C(=O)Nc1ccc(N2CCOCC2)cc1 (stereo unspecified) | i | 5% | i | u
O=C(COc1ccccc1)N1CCN(c2ncccn2)CC1 | i | 6% | i | 6%
COc1ccc(OC)c(NC(=O)c2ccc(Cl)cc2)c1 | i | -1% | i | -13%
Nc1c(Cl)ncnc1N/N=C/c1ccc2ccccc2n1 | i | 6.3µM* | i | u
CCC(C)C(=O)Nc1nnc(CCc2ccccc2)s1 (stereo unspecified) | i | 6% | u | 20µM*
Oc1ccccc1C1C=C(c2ccc3c(c2)OCO3)NC(c2cccc(F)c2)N1 (stereo unspecified) | x | 15% | x | x
Cc1ccc([N+](=O)[O-])cc1S(=O)(=O)N1CCC(C)CC1 | i | 13% | i | 16µM*
NC(=S)N/N=C/c1ccc(-c2ccc(Cl)c(Cl)c2)o1 | i | 21% | i | 20µM*
Cc1ccc(N=c2ssnc2Cl)cc1 | i | -72% | i | -93%
Oc1ccccc1N1CCN(c2ncnc3scc(-c4ccccc4)c23)CC1 | u | 26% | i | 18µM*
SMILES | FUS yeast rescue | aSyn rescue | Abeta yeast res | TDP43 rescue
COc1ccc(NC(=O)O/N=C2/CCCc3ccc(OC)cc32)cc1 | i | -11% | i | 14µM*
O=C(NC(=S)NCc1ccc2c(c1)OCO2)c1ccccc1 | i | 22% | u | 16µM*
CCCCNC(=S)N1CCN(c2ccccc2Cl)CC1 | i | 2% | i | 13µM*
Cc1ccc(S(=O)(=O)N2[C@@H](c3ccc(F)cc3)C(C(=O)O)=CC[C@H]2c2cccc(C)c2)cc1 | i | 2% | i | 32µM*
CC(C)c1cnc2c(c1SCC(=O)Nc1cccc([N+](=O)[O-])c1)c(=O)n(C)c(=O)n2C | i | x | i | 11µM*
COc1ccc2c(c1)CO[C@H]([C@H](O)COC(C)=O)[C@H]2/C=C/c1ccccc1 | i | x | x | x
O=C(NC1CCCCC1)c1ccc(-c2cn[nH]c2)c2ccoc12 | i | 0% | i | 22µM*
COc1cc(C#Cc2c(-c3cncn3C)n(C)c3ccc(-c4cnc(OC)nc4)cc23)cc(OC)c1 | i | 14% | i | 11µM*
CSc1cccc(NC(=O)C2CCCN(C(=O)c3cnn(-c4ccc(F)cc4)c3-n3cccc3)C2)c1 (stereo unspecified) | u | x | i | u
COC(=O)c1c(-c2ccc(Br)cc2)noc1N | i | -3% | i | 20µM*
